Assay outcomes from PubChem BioAssay.
Many of the other results were omitted from the sample, so hits are more common in it than they were.
Rtt109 HAT inh: C. albicans Rtt109 histone acetyltransferase inhibition | Q5AAJ8 | purified Rtt109/Vps75, ThioGlo CoA-SH fluorescence, 4 h | inhibition, % at 34.9 µM | 330,000 tested, 0.16% active | AID 540336;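 active = inhibition of at least 50% in every replicate; inconclusive = best replicate reaches 50% inhibition but some replicates fall short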
Target sequence (Q5AAJ8 whole entry, looked up): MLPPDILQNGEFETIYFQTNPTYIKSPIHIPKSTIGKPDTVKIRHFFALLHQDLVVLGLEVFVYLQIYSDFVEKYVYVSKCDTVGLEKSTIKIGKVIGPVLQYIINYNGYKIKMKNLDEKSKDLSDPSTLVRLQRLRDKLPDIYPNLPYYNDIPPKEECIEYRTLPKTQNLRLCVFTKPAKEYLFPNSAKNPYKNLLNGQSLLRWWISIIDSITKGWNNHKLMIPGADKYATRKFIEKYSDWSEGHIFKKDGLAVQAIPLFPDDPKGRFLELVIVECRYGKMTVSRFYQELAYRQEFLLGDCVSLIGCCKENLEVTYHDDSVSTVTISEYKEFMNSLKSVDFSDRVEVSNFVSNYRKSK
N-glyco inh: blocks N-linked glycosylation in D54 reporter cells. 360,000 tested, 0.23% active. D54 ERlucT glycosylation luciferase reporter, 24 h; percent of 100 nM tunicamycin response. reporter increase, % at 12.5 µM;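 active = mean luciferase reporter signal, scaled so untreated is 0 and the glycosylation-blocking control 100, at or above a set limit in every replicate; inconclusive = mean reaches the limit but not every replicate does; inactive = mean below the limit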;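 note: luciferase carries N-glycosylation sites so blocking glycosylation raises the light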
PglD DTNB: inhibitors of Campylobacter jejuni PglD acetyltransferase; inhibition, % at 12.5 µM; 360,000 tested, 0.098% active; purified PglD enzyme, DTNB colorimetric CoA detection; AID 602405; in the data active = inhibition above about 16%, passing the limit was not always enough; inconclusive = no clear call, values can overlap the other calls
DENV2 CPE: DENV2-induced cell death inhibition | DENV2-infected cells, cytopathic effect rescue, plate reader | CPE inhibition, % at 9.99 µM | 350,000 tested, 1.7% active | AID 651640; in the data active = CPE inhibition above about 20%, passing the limit was not always enough; inconclusive = no clear call, values can overlap the other calls; tested in BHK-21 cells
Numbers stand for hits; . = inactive; ? = inconclusive; / = no result given.

SMILES	Rtt109 HAT inh	N-glyco inh	PglD DTNB	DENV2 CPE
CN(C1CCCC1)C1CCN(C(=O)CNC(=O)/C=C/c2ccccc2)CC1	.	.	/	/
O=C(C[C@H]1CC[C@H](NC(=O)Nc2ccccc2)[C@@H](CO)O1)NCc1cccc(F)c1	/	/	.	.
COCC(=O)Nc1ccc2c(c1)C(=O)N(C)C[C@H](OC)[C@H](C)CN(C(=O)c1ccccn1)[C@@H](C)CO2	/	/	.	65.3
CCCNC(=O)N1CC2(CN(C(=O)C3CCCC3)C2)c2c([nH]c3cc(OC)ccc23)[C@@H]1CO	/	/	/	.
O=C(N[C@@H]1CC[C@@H](CCNC(=O)C2CCCC2)O[C@@H]1CO)c1ccccn1	/	/	.	.
COc1ccc(C2CC(=O)C(C=NCCO)=C(O)C2)cc1OC (centres undefined)	.	.	.	/
CC=Cc1ccc2n(c1=O)C[C@H]1[C@H](CO)[C@@H](C(=O)NCc3cccc(F)c3)[C@@H]2N1S(C)(=O)=O (mixture of isomers)	/	/	.	.
Cc1ccc([C@@H]2[C@@H]3C(=O)N(c4ccccc4)C(=O)[C@@H]3[C@]3(C)C(=O)N(Cc4ccccc4)CC(=O)N23)o1	.	.	.	.
COc1nc(NCCc2ccc(OC)c(OC)c2)nc(OC)n1	/	.	.	/
O=S(=O)(c1cc(F)ccc1F)N1CCN(c2ncnc3ccccc23)CC1	.	.	.	.
CCCN1CCC(=O)N([C@H](COc2ccccc2)c2ccccc2)CC1	.	.	.	.
COCCNC(=O)C1=C(N)C(C(=O)Nc2ccc(C)c(S(=O)(=O)N3CCCCC3)c2)SC1=Nc1ccc(C)cc1C (centres undefined)	57.8	.	.	/
C[C@@H]1CCCCO[C@@H](CN(C)C(=O)C2CCCCC2)[C@H](C)CN([C@H](C)CO)C(=O)c2cc(NC(=O)C3CCCCC3)ccc2O1	/	/	.	.
CC1(C)Cc2c(cnn2-c2ccc(F)cc2)C(NC(=O)c2ccc(=O)oc2)C1 (centres undefined)	.	.	.	70
C[C@@H]1CN([C@H](C)CO)C(=O)c2c(c3ccccc3n2C)-c2ccccc2CO[C@@H]1CN(C)C(=O)c1cc(Cl)cc(Cl)c1	/	/	/	60
CCOc1ccc(N2C(=O)Nc3ccccc3C2(O)C(=O)N2CCN(c3ccccn3)CC2)cc1 (centres undefined)	.	27	.	.
CCCCCNC(=O)c1[nH]c(C(F)(F)F)nc1-c1ccccc1	/	.	.	28
Cc1ccc(S(=O)(=O)Nc2ccc3c(c2)C(=O)N([C@@H](C)CO)C[C@H](C)[C@@H](CN(C)S(C)(=O)=O)OCCCC[C@@H](C)O3)cc1	/	/	.	26
CCO[C@H]1OC(C(=O)O)=C[C@@H](c2ccc3c(c2)OCO3)[C@@H]1CCCO	.	.	.	24
Oc1ccccc1CNc1cnc2ccccc2c1	57	.	.	.
CC(=O)Nc1cccc(-c2cc(NC=O)c3ncc(-c4ccc(C(C)=O)cc4)n3c2)c1	/	.	.	34
C[C@@H]1CN([C@H](C)CO)C(=O)c2cc(NS(=O)(=O)c3ccc(F)cc3)ccc2O[C@@H]1CN(C)C	/	/	.	.
CC(C)C[C@@H](CO)N1CCN(Cc2cccc(C#N)c2)CCC1=O	.	.	.	20
OC[C@@H]1[C@@H](c2ccccc2)C2(CN(Cc3nccs3)C2)N1CCC(F)(F)F	/	/	/	.
Cc1noc(C)c1NC(=O)Nc1ccc2c(c1)C(=O)N([C@H](C)CO)C[C@@H](C)[C@@H](CN(C)C(=O)Nc1ccccc1)OCCCC[C@@H](C)O2	/	/	.	23
SMILES	Rtt109 HAT inh	N-glyco inh	PglD DTNB	DENV2 CPE
N#C[C@@H]1[C@@H](c2ccc(-c3cncnc3)cc2)[C@H](CO)N1C(=O)C1CCC1	/	/	.	?
N/C(=N\OC(=O)Nc1ccccc1)c1ncc([N+](=O)[O-])s1	.	.	/	33
CC(=NNC(=O)c1cccc(S(=O)(=O)N2CCCC2)c1)c1ccccc1	.	.	.	.
C[C@H]1CN([C@@H](C)CO)C(=O)c2cc(NC(=O)Cn3cnnn3)ccc2O[C@H]1CN(C)C(=O)Nc1ccc(C(F)(F)F)cc1	/	/	.	.
COCC#Cc1ccc2c(c1)O[C@@H](CN(C)S(C)(=O)=O)[C@@H](C)CN([C@@H](C)CO)S2(=O)=O	/	/	.	.
Cc1noc(C)c1NC(=O)Nc1cccc2c1O[C@@H](CN(C)Cc1ccncc1)[C@@H](C)CN([C@H](C)CO)C2=O	/	/	.	.
Cc1noc(C)c1NC(=O)Nc1ccc2c(c1)C(=O)N([C@H](C)CO)C[C@H](C)[C@H](CN(C)Cc1ccc(Cl)c(Cl)c1)OCCCC[C@H](C)O2	/	/	.	26.6
CCN1C[C@@H](C)[C@H](OC)CN(C)C(=O)c2cc(NC(=O)NC(C)C)ccc2OC[C@H]1C	/	/	.	.
Clc1ccccc1N1CCN(Cc2c[nH]c3ccccc23)CC1	.	.	.	.
Cc1noc(C)c1NC(=O)Nc1ccc2c(c1)C(=O)N([C@H](C)CO)C[C@H](C)[C@H](CN(C)C(=O)c1ccccc1)OCCCC[C@H](C)O2	/	/	.	39
COc1ccc2c3c(n(C)c2c1)[C@@H](CO)N(C(=O)Nc1ccc(F)cc1)CC31CN(C(=O)c2cccnc2)C1	/	/	/	.
CCC(=O)N(C)C[C@H]1Oc2cc(-c3cccc(OC)c3)ccc2S(=O)(=O)N([C@H](C)CO)C[C@@H]1C	/	/	.	.
